# Results: paper PMC7862700, “An all-to-all approach to the identification of sequence-specific readers for epigenetic DNA modifications on cytosine”
# What was measured:
# Assay in all cases: DAPPL (digital affinity profiling via proximity ligation, sequencing); 10 mM Tris-HCl pH 7.5, 50 mM NaCl, 1 mM DTT, 4% glycerol, room temperature, 30 min; GST-TFs on glutathione beads, 16-mer random dsDNA library, 0.1% formaldehyde crosslink after washing; high values mean tight binding
# FLI1 = target: T1, FLI1 (Homo sapiens, UniProt Q01543 1-452); conditions: protein: recombinant; tags: N-terminal GST; dsDNA, one strand shown
# T1 sequence: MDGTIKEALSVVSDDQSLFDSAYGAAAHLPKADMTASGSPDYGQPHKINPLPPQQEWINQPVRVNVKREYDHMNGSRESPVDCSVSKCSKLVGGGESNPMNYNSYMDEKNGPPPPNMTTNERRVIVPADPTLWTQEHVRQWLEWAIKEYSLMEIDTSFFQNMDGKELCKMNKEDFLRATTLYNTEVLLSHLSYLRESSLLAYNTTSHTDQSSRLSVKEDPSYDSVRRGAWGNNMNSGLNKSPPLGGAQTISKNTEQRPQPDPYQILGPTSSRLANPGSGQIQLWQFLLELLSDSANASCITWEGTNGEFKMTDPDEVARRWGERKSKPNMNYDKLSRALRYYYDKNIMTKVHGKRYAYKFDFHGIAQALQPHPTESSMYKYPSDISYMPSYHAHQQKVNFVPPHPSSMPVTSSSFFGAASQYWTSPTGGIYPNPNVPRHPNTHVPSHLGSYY
# How it was run: (§1)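 Human transcription factors fused to GST were expressed in yeast, captured on glutathione beads, given DNA barcodes and pooled with a GST-only negative control. Pools were incubated with 200 nmole of a 16-mer random double-stranded DNA library in Tris/NaCl/DTT/glycerol buffer at room temperature for 30 min. They were then washed, crosslinked with 0.1% formaldehyde, proximity-ligated (BsaI/T4 ligase, 1 h, 37 °C), PCR-amplified and sequenced on an Illumina NextSeq500. Binding signal is each 6-mer's read frequency for a factor divided by its frequency for the GST control.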
# ELK1 = target: T2, ELK1 (Homo sapiens, UniProt P19419 1-428); conditions: protein: recombinant; tags: N-terminal GST; dsDNA, one strand shown
# T2 sequence: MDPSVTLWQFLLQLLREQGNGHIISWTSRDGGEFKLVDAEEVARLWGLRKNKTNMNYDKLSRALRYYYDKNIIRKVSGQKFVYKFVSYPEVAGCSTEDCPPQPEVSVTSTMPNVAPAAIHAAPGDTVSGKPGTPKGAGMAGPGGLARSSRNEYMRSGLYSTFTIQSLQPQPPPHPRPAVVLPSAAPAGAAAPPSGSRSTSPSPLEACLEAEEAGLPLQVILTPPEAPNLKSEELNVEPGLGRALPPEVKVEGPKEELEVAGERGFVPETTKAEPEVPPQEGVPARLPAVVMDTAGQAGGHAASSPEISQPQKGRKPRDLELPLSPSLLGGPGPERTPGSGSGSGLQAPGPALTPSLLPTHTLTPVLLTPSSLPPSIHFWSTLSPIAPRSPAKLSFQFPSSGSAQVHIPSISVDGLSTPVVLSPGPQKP
# How it was run: as §1
# GABPA = target: T3, GABPA (Homo sapiens, UniProt Q06546 1-454); conditions: protein: recombinant; tags: N-terminal GST; dsDNA, one strand shown
# T3 sequence: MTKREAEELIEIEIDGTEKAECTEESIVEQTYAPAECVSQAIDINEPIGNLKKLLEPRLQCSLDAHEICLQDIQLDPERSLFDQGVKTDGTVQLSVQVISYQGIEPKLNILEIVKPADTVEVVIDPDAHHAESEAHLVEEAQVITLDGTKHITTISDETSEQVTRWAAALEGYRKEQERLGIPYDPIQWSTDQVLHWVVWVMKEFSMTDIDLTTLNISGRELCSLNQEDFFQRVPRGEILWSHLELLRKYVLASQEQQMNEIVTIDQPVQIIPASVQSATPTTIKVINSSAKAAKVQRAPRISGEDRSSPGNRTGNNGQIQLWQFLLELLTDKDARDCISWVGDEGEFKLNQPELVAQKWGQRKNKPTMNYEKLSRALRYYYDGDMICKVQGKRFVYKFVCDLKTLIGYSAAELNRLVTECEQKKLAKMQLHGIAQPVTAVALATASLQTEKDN
# How it was run: as §1
# ERG = target: T4, ERG (Homo sapiens, UniProt P11308 1-479); conditions: protein: recombinant; tags: N-terminal GST; dsDNA, one strand shown
# T4 sequence: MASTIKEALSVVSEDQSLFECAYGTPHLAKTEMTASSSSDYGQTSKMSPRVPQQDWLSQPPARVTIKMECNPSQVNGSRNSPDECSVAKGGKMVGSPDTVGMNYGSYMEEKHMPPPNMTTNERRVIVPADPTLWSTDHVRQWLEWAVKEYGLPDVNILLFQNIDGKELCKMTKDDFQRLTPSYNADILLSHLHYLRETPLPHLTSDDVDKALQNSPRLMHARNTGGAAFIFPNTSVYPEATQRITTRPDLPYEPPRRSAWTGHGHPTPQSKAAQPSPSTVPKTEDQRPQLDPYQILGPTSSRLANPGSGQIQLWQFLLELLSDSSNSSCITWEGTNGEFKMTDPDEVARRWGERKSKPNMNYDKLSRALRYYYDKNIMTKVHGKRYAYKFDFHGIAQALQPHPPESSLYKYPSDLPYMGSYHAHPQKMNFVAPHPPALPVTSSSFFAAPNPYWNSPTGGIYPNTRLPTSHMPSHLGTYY
# How it was run: as §1
# ELF1 = ELF1 (Homo sapiens, UniProt P32519 1-619); conditions: protein: recombinant; tags: N-terminal GST; dsDNA, one strand shown
# Sequence of ELF1 (P32519 whole entry): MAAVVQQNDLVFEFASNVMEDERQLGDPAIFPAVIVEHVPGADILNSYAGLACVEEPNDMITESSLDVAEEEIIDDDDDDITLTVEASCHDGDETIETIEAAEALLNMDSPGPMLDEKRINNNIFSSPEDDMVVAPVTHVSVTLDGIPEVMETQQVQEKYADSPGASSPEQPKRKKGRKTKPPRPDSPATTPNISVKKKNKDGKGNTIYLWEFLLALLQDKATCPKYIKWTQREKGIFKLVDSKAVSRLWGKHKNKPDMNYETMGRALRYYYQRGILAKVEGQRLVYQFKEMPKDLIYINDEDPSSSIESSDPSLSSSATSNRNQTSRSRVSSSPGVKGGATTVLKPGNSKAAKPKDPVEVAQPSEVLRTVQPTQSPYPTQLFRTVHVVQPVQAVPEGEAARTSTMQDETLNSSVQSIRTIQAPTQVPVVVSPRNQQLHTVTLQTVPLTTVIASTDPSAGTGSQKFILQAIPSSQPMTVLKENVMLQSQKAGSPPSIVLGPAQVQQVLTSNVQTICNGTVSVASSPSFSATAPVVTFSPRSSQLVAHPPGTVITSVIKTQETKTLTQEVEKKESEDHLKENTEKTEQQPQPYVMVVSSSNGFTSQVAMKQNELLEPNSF
# How it was run: as §1
# EHF = target: T5, EHF (Homo sapiens, UniProt Q9NZC4 1-300); conditions: protein: recombinant; tags: N-terminal GST; dsDNA, one strand shown
# T5 sequence: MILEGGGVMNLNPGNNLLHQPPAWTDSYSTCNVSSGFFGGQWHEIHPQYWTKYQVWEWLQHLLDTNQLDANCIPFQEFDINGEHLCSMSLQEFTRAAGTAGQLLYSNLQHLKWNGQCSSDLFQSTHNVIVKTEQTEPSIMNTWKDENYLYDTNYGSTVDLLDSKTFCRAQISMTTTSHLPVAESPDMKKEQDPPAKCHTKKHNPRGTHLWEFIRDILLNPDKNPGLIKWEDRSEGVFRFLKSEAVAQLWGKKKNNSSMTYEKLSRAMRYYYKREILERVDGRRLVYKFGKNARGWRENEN
# How it was run: as §1
# SPI1 = SPI1 (Homo sapiens, UniProt P17947 1-270); conditions: protein: recombinant; tags: N-terminal GST; dsDNA, one strand shown
# How it was run: as §1
# SPIB = SPIB (Homo sapiens, UniProt Q01892 1-262); conditions: protein: recombinant; tags: N-terminal GST; dsDNA, one strand shown
# Sequence of SPIB (Q01892 whole entry): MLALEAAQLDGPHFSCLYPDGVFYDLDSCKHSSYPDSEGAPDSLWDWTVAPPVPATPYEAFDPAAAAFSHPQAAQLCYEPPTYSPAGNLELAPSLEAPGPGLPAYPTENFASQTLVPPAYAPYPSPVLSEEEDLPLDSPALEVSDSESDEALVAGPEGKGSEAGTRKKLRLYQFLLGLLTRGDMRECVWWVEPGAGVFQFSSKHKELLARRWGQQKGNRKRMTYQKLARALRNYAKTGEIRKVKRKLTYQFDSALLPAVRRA
# How it was run: as §1
# ELK3 = target: T6, ELK3 (Homo sapiens, UniProt P41970 1-407); conditions: protein: recombinant; tags: N-terminal GST; dsDNA, one strand shown
# T6 sequence: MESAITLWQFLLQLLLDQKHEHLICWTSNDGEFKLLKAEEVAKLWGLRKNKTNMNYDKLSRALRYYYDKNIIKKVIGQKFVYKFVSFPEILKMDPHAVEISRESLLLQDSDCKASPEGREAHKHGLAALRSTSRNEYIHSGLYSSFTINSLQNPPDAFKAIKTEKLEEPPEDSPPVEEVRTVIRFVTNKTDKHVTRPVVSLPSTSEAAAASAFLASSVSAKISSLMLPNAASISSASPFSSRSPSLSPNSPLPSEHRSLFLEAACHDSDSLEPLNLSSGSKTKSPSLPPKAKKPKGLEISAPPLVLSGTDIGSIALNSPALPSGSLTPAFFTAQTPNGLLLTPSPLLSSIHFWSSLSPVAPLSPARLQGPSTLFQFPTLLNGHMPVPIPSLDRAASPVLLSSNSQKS
# How it was run: as §1
# FEV = target: T7, FEV (Homo sapiens, UniProt Q99581 1-238); conditions: protein: recombinant; tags: N-terminal GST; dsDNA, one strand shown
# T7 sequence: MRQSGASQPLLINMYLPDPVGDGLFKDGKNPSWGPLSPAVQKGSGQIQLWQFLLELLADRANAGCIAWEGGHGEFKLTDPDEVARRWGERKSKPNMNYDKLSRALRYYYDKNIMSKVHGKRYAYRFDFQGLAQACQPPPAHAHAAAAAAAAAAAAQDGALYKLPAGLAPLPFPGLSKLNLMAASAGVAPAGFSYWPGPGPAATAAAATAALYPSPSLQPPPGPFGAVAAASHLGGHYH
# How it was run: as §1
# ETV5 = ETV5 (Homo sapiens, UniProt P41161 1-510); conditions: protein: recombinant; tags: N-terminal GST; dsDNA, one strand shown
# Sequence of ETV5 (P41161 whole entry): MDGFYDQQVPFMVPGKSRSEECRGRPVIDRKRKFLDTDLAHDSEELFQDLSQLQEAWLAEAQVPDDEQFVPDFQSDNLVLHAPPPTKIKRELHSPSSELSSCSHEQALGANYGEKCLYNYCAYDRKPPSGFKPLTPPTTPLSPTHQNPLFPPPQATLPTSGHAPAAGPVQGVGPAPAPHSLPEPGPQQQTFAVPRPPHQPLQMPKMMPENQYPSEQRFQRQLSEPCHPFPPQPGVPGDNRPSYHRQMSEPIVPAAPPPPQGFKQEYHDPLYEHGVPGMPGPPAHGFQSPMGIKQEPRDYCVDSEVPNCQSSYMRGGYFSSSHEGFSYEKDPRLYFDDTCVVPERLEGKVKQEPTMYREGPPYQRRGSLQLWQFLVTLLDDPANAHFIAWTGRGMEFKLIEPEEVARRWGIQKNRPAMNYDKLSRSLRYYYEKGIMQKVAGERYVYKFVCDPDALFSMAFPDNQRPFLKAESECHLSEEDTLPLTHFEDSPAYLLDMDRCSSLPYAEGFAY
# How it was run: as §1
# HSF1 = HSF1 (Homo sapiens, UniProt Q00613 1-529); conditions: protein: recombinant; tags: N-terminal GST; chain copies: 3; dsDNA, one strand shown
# Sequence of HSF1 (Q00613 whole entry): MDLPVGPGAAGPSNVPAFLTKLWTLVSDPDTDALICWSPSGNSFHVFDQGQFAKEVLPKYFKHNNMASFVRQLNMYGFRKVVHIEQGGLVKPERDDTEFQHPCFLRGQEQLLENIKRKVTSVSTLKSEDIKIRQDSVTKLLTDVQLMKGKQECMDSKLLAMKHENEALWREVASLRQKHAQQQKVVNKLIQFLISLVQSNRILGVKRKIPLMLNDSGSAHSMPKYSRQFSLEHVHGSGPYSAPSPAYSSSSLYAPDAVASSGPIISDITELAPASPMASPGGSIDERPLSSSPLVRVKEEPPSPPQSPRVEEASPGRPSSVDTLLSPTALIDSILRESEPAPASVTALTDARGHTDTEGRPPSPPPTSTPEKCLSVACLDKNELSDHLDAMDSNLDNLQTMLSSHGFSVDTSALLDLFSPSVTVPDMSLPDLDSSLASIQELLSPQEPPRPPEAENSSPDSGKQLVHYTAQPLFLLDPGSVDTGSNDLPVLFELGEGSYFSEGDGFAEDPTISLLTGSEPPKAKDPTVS
# How it was run: as §1
# SPIC = target: T8, SPIC (Homo sapiens, UniProt Q8N5J4 1-248); conditions: protein: recombinant; tags: N-terminal GST; dsDNA, one strand shown
# T8 sequence: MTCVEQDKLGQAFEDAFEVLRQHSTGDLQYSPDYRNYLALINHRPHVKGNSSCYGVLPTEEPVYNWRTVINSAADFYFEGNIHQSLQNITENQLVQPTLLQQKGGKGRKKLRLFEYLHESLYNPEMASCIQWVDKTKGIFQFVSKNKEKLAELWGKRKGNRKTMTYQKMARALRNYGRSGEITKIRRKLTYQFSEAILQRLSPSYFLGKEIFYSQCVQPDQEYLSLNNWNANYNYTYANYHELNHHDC
# How it was run: as §1
# ELF4 = ELF4 (Homo sapiens, UniProt Q99607 1-663); conditions: protein: recombinant; tags: N-terminal GST; dsDNA, one strand shown
# Sequence of ELF4 (Q99607 whole entry): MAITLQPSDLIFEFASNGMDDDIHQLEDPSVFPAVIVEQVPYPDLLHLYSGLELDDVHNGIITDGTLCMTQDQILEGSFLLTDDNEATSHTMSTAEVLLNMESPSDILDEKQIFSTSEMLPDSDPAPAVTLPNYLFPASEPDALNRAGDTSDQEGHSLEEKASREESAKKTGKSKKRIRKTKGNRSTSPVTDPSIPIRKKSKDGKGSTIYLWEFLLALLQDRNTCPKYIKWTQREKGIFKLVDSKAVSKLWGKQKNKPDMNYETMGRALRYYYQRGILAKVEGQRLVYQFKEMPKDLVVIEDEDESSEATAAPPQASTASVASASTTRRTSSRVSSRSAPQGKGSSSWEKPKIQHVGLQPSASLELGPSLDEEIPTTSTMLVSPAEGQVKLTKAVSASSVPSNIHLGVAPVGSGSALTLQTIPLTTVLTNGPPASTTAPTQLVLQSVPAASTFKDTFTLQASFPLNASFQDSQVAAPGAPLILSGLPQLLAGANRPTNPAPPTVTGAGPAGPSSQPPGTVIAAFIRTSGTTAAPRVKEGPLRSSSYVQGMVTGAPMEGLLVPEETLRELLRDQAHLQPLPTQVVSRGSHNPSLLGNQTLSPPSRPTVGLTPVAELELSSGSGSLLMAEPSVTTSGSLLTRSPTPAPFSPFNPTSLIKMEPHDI
# How it was run: as §1
# ELK4 = target: T9, ELK4 (Homo sapiens, UniProt P28324-2 1-405); conditions: protein: recombinant; tags: N-terminal GST; dsDNA, one strand shown
# T9 sequence: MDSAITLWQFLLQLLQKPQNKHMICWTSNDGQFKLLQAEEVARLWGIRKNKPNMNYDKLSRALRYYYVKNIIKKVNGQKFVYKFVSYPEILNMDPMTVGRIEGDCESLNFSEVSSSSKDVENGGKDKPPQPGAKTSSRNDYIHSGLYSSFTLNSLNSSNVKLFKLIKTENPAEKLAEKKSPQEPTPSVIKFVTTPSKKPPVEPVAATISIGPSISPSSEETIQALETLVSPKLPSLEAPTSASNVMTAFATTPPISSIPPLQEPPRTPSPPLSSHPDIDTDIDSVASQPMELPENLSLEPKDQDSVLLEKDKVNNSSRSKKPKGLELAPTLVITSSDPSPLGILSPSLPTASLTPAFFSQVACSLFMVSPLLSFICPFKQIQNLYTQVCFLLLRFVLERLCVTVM
# How it was run: as §1
# ETV2 = target: T10, ETV2 (Homo sapiens, UniProt O00321 1-342); conditions: protein: recombinant; tags: N-terminal GST; dsDNA, one strand shown
# T10 sequence: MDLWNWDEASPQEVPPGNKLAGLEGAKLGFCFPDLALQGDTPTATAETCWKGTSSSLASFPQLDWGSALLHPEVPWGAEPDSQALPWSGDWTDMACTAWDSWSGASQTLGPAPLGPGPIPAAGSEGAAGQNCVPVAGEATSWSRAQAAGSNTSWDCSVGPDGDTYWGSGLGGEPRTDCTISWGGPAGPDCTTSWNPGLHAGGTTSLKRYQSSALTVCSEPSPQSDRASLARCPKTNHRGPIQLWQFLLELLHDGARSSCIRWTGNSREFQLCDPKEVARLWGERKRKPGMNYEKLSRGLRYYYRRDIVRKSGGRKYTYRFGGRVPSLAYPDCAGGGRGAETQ
# How it was run: as §1
# ELF3 = target: T11, ELF3 (Homo sapiens, UniProt P78545 1-371); conditions: protein: recombinant; tags: N-terminal GST; dsDNA, one strand shown
# T11 sequence: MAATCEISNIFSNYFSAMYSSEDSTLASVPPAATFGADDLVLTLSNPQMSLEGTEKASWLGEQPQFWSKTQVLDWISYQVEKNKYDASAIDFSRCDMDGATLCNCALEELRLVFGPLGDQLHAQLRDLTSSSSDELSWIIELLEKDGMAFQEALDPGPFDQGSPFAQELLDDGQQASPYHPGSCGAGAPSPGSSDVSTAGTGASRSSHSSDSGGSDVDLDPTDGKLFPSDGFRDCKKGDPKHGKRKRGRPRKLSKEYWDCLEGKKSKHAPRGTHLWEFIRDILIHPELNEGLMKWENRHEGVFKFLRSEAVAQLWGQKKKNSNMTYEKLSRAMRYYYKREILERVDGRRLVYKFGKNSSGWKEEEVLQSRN
# How it was run: as §1
# CRX = CRX (Homo sapiens, UniProt O43186 1-299); conditions: protein: recombinant; tags: N-terminal GST; dsDNA, one strand shown
# Sequence of CRX (O43186 whole entry): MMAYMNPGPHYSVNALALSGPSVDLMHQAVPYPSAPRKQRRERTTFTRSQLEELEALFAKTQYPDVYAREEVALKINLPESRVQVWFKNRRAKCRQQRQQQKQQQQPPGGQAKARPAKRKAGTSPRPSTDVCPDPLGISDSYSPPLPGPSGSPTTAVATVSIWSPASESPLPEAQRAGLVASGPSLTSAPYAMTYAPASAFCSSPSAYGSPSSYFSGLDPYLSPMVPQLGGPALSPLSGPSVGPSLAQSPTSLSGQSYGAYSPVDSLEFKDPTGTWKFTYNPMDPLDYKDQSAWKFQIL
# How it was run: as §1
# ETV1 = ETV1 (Homo sapiens, UniProt P50549 1-477); conditions: protein: recombinant; tags: N-terminal GST; dsDNA, one strand shown
# Sequence of ETV1 (P50549 whole entry): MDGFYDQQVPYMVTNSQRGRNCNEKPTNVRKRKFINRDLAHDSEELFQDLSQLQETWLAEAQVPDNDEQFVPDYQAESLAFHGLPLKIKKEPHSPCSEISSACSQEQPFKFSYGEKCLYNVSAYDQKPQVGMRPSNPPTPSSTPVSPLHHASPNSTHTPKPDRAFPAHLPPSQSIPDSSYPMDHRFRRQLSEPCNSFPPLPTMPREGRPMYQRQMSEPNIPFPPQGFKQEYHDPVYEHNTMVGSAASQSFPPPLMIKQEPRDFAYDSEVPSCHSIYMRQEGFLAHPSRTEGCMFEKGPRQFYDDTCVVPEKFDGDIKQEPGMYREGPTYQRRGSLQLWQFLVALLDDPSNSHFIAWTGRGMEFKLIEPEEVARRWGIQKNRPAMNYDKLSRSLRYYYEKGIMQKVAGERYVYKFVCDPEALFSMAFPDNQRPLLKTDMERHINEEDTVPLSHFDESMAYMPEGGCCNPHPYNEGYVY
# How it was run: as §1
sequence,measurement,setting,value
TTGGCA,binding signal,FLI1,"1.15 fold enrichment (6-mer frequency, TF over GST control)"
same,binding signal,ELK1,"1.23 fold enrichment (6-mer frequency, TF over GST control)"
same,binding signal,GABPA,"1.08 fold enrichment (6-mer frequency, TF over GST control)"
same,binding signal,ERG,"1.15 fold enrichment (6-mer frequency, TF over GST control)"
same,binding signal,ELF1,"1.13 fold enrichment (6-mer frequency, TF over GST control)"
same,binding signal,EHF,"1.08 fold enrichment (6-mer frequency, TF over GST control)"
same,binding signal,SPI1,"1.16 fold enrichment (6-mer frequency, TF over GST control)"
same,binding signal,SPIB,"1.15 fold enrichment (6-mer frequency, TF over GST control)"
same,binding signal,ELK3,"1.17 fold enrichment (6-mer frequency, TF over GST control)"
same,binding signal,FEV,"1.13 fold enrichment (6-mer frequency, TF over GST control)"
same,binding signal,ETV5,"1.07 fold enrichment (6-mer frequency, TF over GST control)"
same,binding signal,HSF1,"1.04 fold enrichment (6-mer frequency, TF over GST control)"
same,binding signal,SPIC,"1.17 fold enrichment (6-mer frequency, TF over GST control)"
same,binding signal,ELF4,"1.16 fold enrichment (6-mer frequency, TF over GST control)"
same,binding signal,ELK4,"1.34 fold enrichment (6-mer frequency, TF over GST control)"
same,binding signal,ETV2,"1.25 fold enrichment (6-mer frequency, TF over GST control)"
same,binding signal,ELF3,"1.07 fold enrichment (6-mer frequency, TF over GST control)"
same,binding signal,CRX,"1.12 fold enrichment (6-mer frequency, TF over GST control)"
same,binding signal,ETV1,"1.18 fold enrichment (6-mer frequency, TF over GST control)"
